Data taken from the supplement of paper PMC7380943.

Tests used:
[1] = system: CLZ3 (HCA2 human fibroblast dual HR-NHEJ reporter); assay: NHEJ repair efficiency (GFP+ cells) relative to control (log10 fold); higher = more non-homologous end joining; conditions: 5 µM; doxycycline 0.5 ug/mL
[2] = system: CLZ3 (HCA2 human fibroblast dual HR-NHEJ reporter); assay: HR repair efficiency (tdTomato+ cells) relative to control (log10 fold); higher = more homologous recombination; conditions: 5 µM; doxycycline 0.5 ug/mL
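For HR repair efficiency (tdTomato+ cells) relative to control in this document: compound given one day before doxycycline, which switches on I-SceI endonuclease expression to create double-strand breaks within the integrated reporter.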
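For NHEJ repair efficiency (GFP+ cells) relative to control in this document: compound given one day ahead of doxycycline, which switches on I-SceI endonuclease to cut the chromosomally integrated reporter and create DSBs.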

Row | Structure (SMILES) | NHEJ repair efficiency (log10) [1] | HR repair efficiency (log10) [2]
1 | O=c1c(O[C@@H]2O[C@H](CO)[C@H](O)[C@H](O)[C@H]2O)c(-c2ccc(O)c(O)c2)oc2cc(O)cc(O)c12 [Hyperoside] | 0.0115 | -0.00424
2 | COc1cc(CNC(=O)CCCC/C=C/C(C)C)ccc1O [Capsaicin] | -0.0748 | -0.0984
3 | O=C1O[C@H]2[C@@H]3OC(=O)c4cc(O)c(O)c(O)c4-c4c(O)c(O)c5oc(=O)c6c(c(O)c(O)c7oc(=O)c4c5c76)-c4c(cc(O)c(O)c4O)C(=O)OC[C@H]3OC(O)[C@@H]2OC(=O)c2cc(O)c(O)c(O)c2-c2c1cc(O)c(O)c2O (mixture of isomers) [Punicalagin] | -0.0664 | -0.254
4 | CC(=O)CCc1ccc(O)cc1 [Raspberry Ketone] | -0.163 | -0.0897
5 | O=C(O)c1cc(O)c(O)c(O)c1 [Gallic acid] | 0.0481 | -0.11
6 | O=c1ccc2ccc(O)c(O)c2o1 [Daphnetin] | 0.0636 | 0.146
7 | C/C=C(/C)C(=O)O[C@H]1[C@@H](OC(=O)CC(C)C)c2c(ccc3ccc(=O)oc23)OC1(C)C [Praeruptorin E] | -0.0864 | -0.0529
8 | O=C(O)c1ccccc1 [Benzoic Acid] | -0.0219 | 0.137
9 | COc1cccc(OC)c1C(=O)OCc1cc(O)ccc1O[C@@H]1O[C@H](CO)[C@@H](O)[C@H](O)[C@H]1O [Curculigoside] | 0.0105 | 0.0401
10 | COc1cc(-c2cc(=O)c3c(O)c(OC)c(O)cc3o2)ccc1O [Jaceosidin] | -0.028 | -0.105
11 | CC(C)=CCC[C@](C)(O[C@@H]1O[C@H](CO)[C@@H](O)[C@H](O)[C@H]1O)[C@H]1CC[C@]2(C)[C@@H]1[C@H](O)C[C@@H]1[C@@]3(C)CC[C@H](O)C(C)(C)[C@@H]3[C@@H](O[C@@H]3O[C@H](CO)[C@@H](O)[C@H](O)[C@H]3O)C[C@]12C [Ginsenoside Rg1] | 0.099 | 0.0737
